Values without a mark were called inactive. Activity calls are given as the source filed them. The call rests on the fitted dose curve; in most records, active means well fitted inhibition curve with a large enough effect; inconclusive means small, poorly fitted or top-dose-only effect; inactive means flat fitted curve, though single readings scatter.

Chain of DNA dC->dU-editing enzyme APOBEC-3G (Homo sapiens) (Q9HC16 whole entry, looked up): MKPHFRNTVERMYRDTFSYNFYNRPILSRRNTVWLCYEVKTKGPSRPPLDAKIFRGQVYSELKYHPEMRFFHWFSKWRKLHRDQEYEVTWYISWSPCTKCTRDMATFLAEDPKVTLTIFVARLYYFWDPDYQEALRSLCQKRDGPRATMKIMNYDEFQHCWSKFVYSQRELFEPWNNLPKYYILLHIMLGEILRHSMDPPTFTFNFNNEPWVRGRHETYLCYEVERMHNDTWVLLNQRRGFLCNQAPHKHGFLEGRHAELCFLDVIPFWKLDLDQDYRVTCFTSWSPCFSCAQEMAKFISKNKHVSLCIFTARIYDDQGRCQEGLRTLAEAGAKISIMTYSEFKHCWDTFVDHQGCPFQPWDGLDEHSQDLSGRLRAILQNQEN

The assay addresses DNA dC->dU-editing enzyme APOBEC-3G (Homo sapiens) (UniProt Q9HC16). Briefly: qHTS for inhibitors of Vif-A3G interactions: Validation (AID 588379). Further: 0% is about no effect. As to conditions: Vif-A3G protein interaction assay; series mostly up to 46.1 µM; activity change, negative = inhibition: at the top concentration. An excerpt: The recent discovery and characterization of host restriction factors, which provide a potent defense to invading retroviruses, has provided new targets for antiviral drug development. APOBEC3G (A3G) and APOBEC3F (A3F) are potent cytidine deaminases that block HIV-1 replication; HIV-1 expresses the Vif protein, which counteracts A3G and A3F by binding to them and inducing their proteasomal degradation.
The Vif-A3G and Vif-A3F interactions provide two potential targets for development of small molecules which can interfere with the ability of Vif to degrade A3G or A3F. […] To identify inhibitors that can interfere with Vif mediated degradation of A3G and A3F, we have developed Hela cell lines that stably express A3G or A3F tagged with eYFP at the C-terminal end (A3G-eYFP or A3F-eYFP, respectively) and Vif. In the absence of an inhibitor, Vif induces degradation of A3G-eYFP and A3F-eYFP, and the cells are not fluorescent. In the presence of an inhibitor, it is expected that Vif will be unable to degrade A3G-eYFP and/or A3F-eYFP, resulting in an increase in yellow fluorescence. In this assays Vif A3G was screened against the Molecular Library Small Molecile Repository (MLSMR).
NIH Chemical Genomics Center [NCGC]
NIH Molecular Libraries Probe Centers Network [MLPCN]
Assay Submitter (PI): Vinay Pathak, National Cancer Institute
5 uL of 700 cells/well of A3G-YFP cells are dispensed into black, clear bottom plates. The plates are incubated overnight at 37 deg C. 23 nL of compounds are added by pintool. The plates are incubated overnight at 37 deg C and then read on the TTP Acumen (Ex 488/ Em 500-530).
In the case of `COC(=O)CN1CN(c2ccccc2)C2(CCN(Cc3ccc4ccccc4c3)CC2)C1=O`, the “activity change, negative = inhibition” value is -1.87%.

For the compound `NC(=NCc1ccc(Cl)cc1)SCCCc1cnc[nH]1`, the “activity change, negative = inhibition” value is 0.0626%.

As to `CN1CCN(c2ccc3ccccc3n2)CC1`, the “activity change, negative = inhibition” value was 1.69%.

As to `Oc1ccc2c3c1O[C@H]1c4[nH]c5ccccc5c4C[C@]4(O)[C@H](C2)N(CC2CC2)CC[C@@]314`, the “activity change, negative = inhibition” value was -3.59%.

Consider `CC[N+](CC)(CCCNC1=CC(=O)C(NCCC[N+](CC)(CC)Cc2ccccc2)=CC1=O)Cc1ccccc1`, for which the “activity change, negative = inhibition” value is 5.32%.

Regarding `c1ccc(CCCCN2CCC(c3ccccc3)CC2)cc1`, the “activity change, negative = inhibition” value is 0.509%.

On to `CC(C)(c1ccc(OC[C@@H]2CO2)cc1)c1ccc(OC[C@H]2CO2)cc1`, for which the “activity change, negative = inhibition” value was -1.33%.

Take `CN1C(=O)CCS(=O)(=O)[C@H]1c1ccc(Cl)cc1`: the “activity change, negative = inhibition” value is -3.61%.

`CN1[C@@H]2CC[C@H]1CC(O[C@@H](c1ccccc1)c1ccc(Cl)cc1)C2` (stereo not given in full): the “activity change, negative = inhibition” value was 0.547%.

As for `C/C(=C\C=C/[C@@H](C)C(=O)O)[C@H]1CN[C@H](C(=O)O)[C@@H]1CC(=O)O`, the “activity change, negative = inhibition” value is 1.31%.

Take `CCOC(OCC)P(=O)(O)CCCN`: the “activity change, negative = inhibition” value was -0.148%.

Take `O=C(O)[C@@H]1C[C@H]2C[C@@H](CP(=O)(O)O)CC[C@H]2CN1`: the “activity change, negative = inhibition” value was -0.758%.

With `c1ccc([C@H]2CNCc3ccccc32)cc1`, the “activity change, negative = inhibition” value is -3.74%.

On to `N[C@H](C(=O)O)c1cc(=O)[nH]o1`, for which the “activity change, negative = inhibition” value is 3.31%.

Regarding `CN1[C@@H]2CC[C@H]1CC(OC(c1ccc(F)cc1)c1ccc(F)cc1)C2` (stereo not given in full), the “activity change, negative = inhibition” value is 0.585%.

As for `C[C@H](N)Cc1c[nH]c2ccc(OCc3cccs3)cc12`, the “activity change, negative = inhibition” value is -0.805%.

Take `CP(=O)(O)CCCN`: the “activity change, negative = inhibition” value was 0.0973%.

Take `CN1CC[C@@H]2CN3CCc4cccc(c43)[C@H]2C1`: the “activity change, negative = inhibition” value is -0.752%.

With `NC[C@@H](CC(=O)O)c1ccc(Cl)cc1`, the “activity change, negative = inhibition” value was 2.26%.

As to `CC(C)[C@@]1(NC(=O)[C@@H]2C[C@H]3c4cccc5[nH]cc(c45)C[C@@H]3N(C)C2)O[C@@]2(O)[C@H]3CCCN3C(=O)[C@H](Cc3ccccc3)N2C1=O`, the Potency entry was “inactive”.

With `NC[C@H](CP(=O)(O)O)c1ccc(Cl)cc1`, the “activity change, negative = inhibition” value was -0.252%.

For the compound `CC(C)n1cnc2c(C(=O)N[C@H]3CN4CCC3CC4)cc(Cl)cc21`, the “activity change, negative = inhibition” value was -2.4%.

As to `CCNC(=O)[C@@H]1O[C@@H](n2cnc3c(N)ncnc32)[C@H](O)[C@H]1O`, the “activity change, negative = inhibition” value is -7.25%.

Consider `c1cncc([C@@H]2CCCCN2)c1`, for which the “activity change, negative = inhibition” value was -11.2%.

As for `C/C(=C\[C@@H](N)C(=O)O)CP(=O)(O)O`, the “activity change, negative = inhibition” value is -7.67%.

For `O=C1Nc2cc(Cl)c(Cl)cc2N2CCNC[C@H]12`, the “activity change, negative = inhibition” value is -1.46%.

In the case of `NC[C@H](CS(=O)(=O)O)c1ccc(Cl)cc1`, the “activity change, negative = inhibition” value is 1.84%.

`CNCC/C=C\c1cccnc1`: the “activity change, negative = inhibition” value is -0.14%.

For `CN(C(=O)Cc1ccc(Cl)c(Cl)c1)[C@H](CN1CCCC1)c1cccc(N=C=S)c1`, the “activity change, negative = inhibition” value is 0.764%.

On to `C[C@@H](Cc1ccc(OCC(=O)O)cc1)NC[C@H](O)c1cccc(Cl)c1`, for which the “activity change, negative = inhibition” value was -0.821%.

For the compound `N[C@H](CP(=O)(O)O)C(=O)O`, the “activity change, negative = inhibition” value is 0.756%.

Consider `CCCCCCC[n+]1ccc(-c2cc[n+](CCCCCCC)cc2)cc1`, for which the “activity change, negative = inhibition” value is 3.7%.

With `CC(C)(O)[C@H]1O[C@@H]2CC[C@]3(C)[C@@]4(C)c5[nH]c6ccccc6c5C[C@@H]4CC[C@]3(O)C2=CC1=O`, the “activity change, negative = inhibition” value was -2.84%.

In the case of `CN[C@@H](Cc1c[nH]c2ccccc12)C(=O)O`, the “activity change, negative = inhibition” value was -0.542%.

`O=C(/C=C\c1ccc(Cl)cc1)N[C@@]12CCC(=O)[C@@H]3Oc4c(O)ccc5c4[C@@]31CCN(CC1CC1)[C@@H]2C5`: the “activity change, negative = inhibition” value was -2.37%.

Consider `CC(=O)O[C@@H]1CN2CCC1CC2`, for which the “activity change, negative = inhibition” value is -3.13%.

Consider `Cc1cccc([C@H](C)c2cnc[nH]2)c1C`, for which the “activity change, negative = inhibition” value is 0.701%.

`COC(=O)/C=C\C(=O)N[C@@H]1CC[C@@]2(O)[C@H]3Cc4ccc(O)c5c4[C@@]2(CCN3CC2CC2)[C@@H]1O5`: the “activity change, negative = inhibition” value is -5.23%.

Take `CN(C(=O)Cc1ccc(Cl)c(Cl)c1)[C@@H](CN1CCCC1)c1cccc(OCC(=O)O)c1`: the “activity change, negative = inhibition” value was -11.7%.

As for `CC1(C)N(O)C(c2ccc(C(=O)O)cc2)=[N+]([O-])C1(C)C`, the “activity change, negative = inhibition” value is -0.331%.
